# Reference: the supplement of paper PMC8728848
# This is one part of a sample in which the strongest signals are shown more often than they occur.
# B1: Epa23 (Candida glabrata) (protein)
# chain: MGSSHHHHHHSSGLVPRGSHMIPNPFEGTINNFPSGCSPNHGLYNRGLTMELYNYSYIHPQSIQSYFNTSTLKKMEKGQCWDPSYLDVNYPRTGYKTHNRFAKVNGIDGILDFEFNPTRSCVPSKGQLPQNYNYPLQFTLSNFTMLLYGYFKPKVTAKHTFTIFADDLLFLNFGAGNAFDCCQQQDTIDDFGNYQAYALWGSDTQQNTLTVNLDANIYYPIRMFYNNRDFKGALNMYFTTDESNTKINDFSGYLFNIPDSSEGCPAHISYETECGNVSG
# Columns and labels:
# Test in all cases: glycan array binding signal (z-score within array); higher = stronger binding
# Conditions in all cases: glycan notation: IUPAC condensed, linker removed
# [1] = molecular target: Fuc(a1-2)[GalNAc(a1-3)]Gal(b1-3)GlcNAc(b1-3)GalNAc
# Method in brief: (§1)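 Negative Z-scores can be read as non-binding. The Z-score is calculated within each array and then averaged across arrays of one protein sequence at different concentrations or buffers and across linkers. Arrays, 3228 in all, were curated from the Consortium for Functional Glycomics database and kept only where the protein sequence was available.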
# [2] = molecular target: Fuc(a1-2)[GalNAc(a1-3)]Gal(b1-4)Glc
# Method in brief: as §1
# [3] = molecular target: Fuc(a1-3)[Gal3S(b1-4)]GlcNAc6S
# Method in brief: as §1
# [4] = molecular target: Gal(a1-3)Gal(b1-4)GlcNAc
# Method in brief: as §1
# [5] = molecular target: Gal(a1-6)Glc
# Method in brief: as §1
# [6] = molecular target: Gal(b1-3)GlcNAc(a1-6)Gal(b1-4)GlcNAc
# Method in brief: as §1
# [7] = molecular target: Gal(b1-3)[Fuc(a1-4)]GlcNAc(b1-6)GalNAc
# Method in brief: as §1
# [8] = molecular target: Gal(b1-4)Glc
# Method in brief: as §1
# [9] = molecular target: Gal(b1-4)GlcNAc(b1-2)Man(a1-3)[Gal(b1-4)GlcNAc(b1-2)Man(a1-6)][GlcNAc(b1-4)]Man(b1-4)GlcNAc(b1-4)[Fuc(a1-6)]GlcNAc
# Method in brief: as §1
# [10] = molecular target: Gal(b1-4)GlcNAc(b1-2)Man(a1-6)[GlcNAc(b1-2)Man(a1-3)]Man(b1-4)GlcNAc(b1-4)GlcNAc
# Method in brief: as §1
# [11] = molecular target: Gal(b1-4)GlcNAc(b1-2)Man(a1-6)[Man(a1-3)]Man(b1-4)GlcNAc(b1-4)GlcNAc
# Method in brief: as §1
# [12] = molecular target: Gal(b1-4)GlcNAc(b1-2)[Gal(b1-4)GlcNAc(b1-6)]Man(a1-6)[Gal(b1-4)GlcNAc(b1-2)Man(a1-3)]Man(b1-4)GlcNAc(b1-4)GlcNAc
# Method in brief: as §1
# [13] = molecular target: Gal(b1-4)GlcNAc(b1-3)Gal(b1-4)GlcNAc
# Method in brief: as §1
# [14] = molecular target: Gal(b1-4)GlcNAc(b1-3)Gal(b1-4)GlcNAc(b1-2)Man(a1-3)[Gal(b1-4)GlcNAc(b1-3)Gal(b1-4)GlcNAc(b1-2)Man(a1-6)]Man(b1-4)GlcNAc(b1-4)GlcNAc
# Method in brief: as §1
# [15] = molecular target: Gal(b1-4)GlcNAc(b1-3)Gal(b1-4)GlcNAc(b1-2)[Gal(b1-4)GlcNAc(b1-3)Gal(b1-4)GlcNAc(b1-6)]Man(a1-6)[Gal(b1-4)GlcNAc(b1-3)Gal(b1-4)GlcNAc(b1-2)Man(a1-3)]Man(b1-4)GlcNAc(b1-4)[Fuc(a1-6)]GlcNAc
# Method in brief: as §1
# [16] = molecular target: Gal(b1-4)GlcNAc(b1-3)Gal(b1-4)GlcNAc(b1-3)Gal(b1-4)GlcNAc(b1-2)[Gal(b1-4)GlcNAc(b1-3)Gal(b1-4)GlcNAc(b1-3)Gal(b1-4)GlcNAc(b1-6)]Man(a1-6)[Gal(b1-4)GlcNAc(b1-3)Gal(b1-4)GlcNAc(b1-3)Gal(b1-4)GlcNAc(b1-2)Man(a1-3)]Man(b1-4)GlcNAc(b1-4)[Fuc(a1-6)]GlcNAc
# Method in brief: as §1
# [17] = molecular target: Gal(b1-4)GlcNAc(b1-3)Gal(b1-4)GlcNAc(b1-3)Gal(b1-4)GlcNAc(b1-3)Gal(b1-4)GlcNAc(b1-2)Man(a1-3)[Gal(b1-4)GlcNAc(b1-3)Gal(b1-4)GlcNAc(b1-3)Gal(b1-4)GlcNAc(b1-3)Gal(b1-4)GlcNAc(b1-2)Man(a1-6)]Man(b1-4)GlcNAc(b1-4)GlcNAc
# Method in brief: as §1
# [18] = molecular target: Gal(b1-4)GlcNAc(b1-3)Gal(b1-4)GlcNAc(b1-3)Gal(b1-4)GlcNAc(b1-3)Gal(b1-4)GlcNAc(b1-2)[Gal(b1-4)GlcNAc(b1-3)Gal(b1-4)GlcNAc(b1-3)Gal(b1-4)GlcNAc(b1-3)Gal(b1-4)GlcNAc(b1-6)]Man(a1-6)[Gal(b1-4)GlcNAc(b1-3)Gal(b1-4)GlcNAc(b1-3)Gal(b1-4)GlcNAc(b1-3)Gal(b1-4)GlcNAc(b1-2)Man(a1-3)]Man(b1-4)GlcNAc(b1-4)[Fuc(a1-6)]GlcNAc
# Method in brief: as §1
# [19] = molecular target: Gal(b1-4)GlcNAc(b1-3)Gal(b1-4)GlcNAc(b1-3)Gal(b1-4)GlcNAc(b1-3)Gal(b1-4)GlcNAc(b1-3)Gal(b1-4)GlcNAc(b1-2)Man(a1-3)[Gal(b1-4)GlcNAc(b1-3)Gal(b1-4)GlcNAc(b1-3)Gal(b1-4)GlcNAc(b1-3)Gal(b1-4)GlcNAc(b1-3)Gal(b1-4)GlcNAc(b1-2)Man(a1-6)]Man(b1-4)GlcNAc(b1-4)GlcNAc
# Method in brief: as §1
# [20] = molecular target: Gal(b1-4)GlcNAc(b1-3)Gal(b1-4)GlcNAc(b1-3)Gal(b1-4)GlcNAc(b1-3)Gal(b1-4)GlcNAc(b1-3)Gal(b1-4)GlcNAc(b1-2)Man(a1-3)[Gal(b1-4)GlcNAc(b1-3)Gal(b1-4)GlcNAc(b1-3)Gal(b1-4)GlcNAc(b1-3)Gal(b1-4)GlcNAc(b1-3)Gal(b1-4)GlcNAc(b1-2)Man(a1-6)]Man(b1-4)GlcNAc(b1-4)[Fuc(a1-6)]GlcNAc
# Method in brief: as §1
# [21] = molecular target: Gal(b1-4)GlcNAc(b1-3)Gal(b1-4)GlcNAc(b1-3)Gal(b1-4)GlcNAc(b1-3)Gal(b1-4)GlcNAc(b1-3)Gal(b1-4)GlcNAc(b1-2)[Gal(b1-4)GlcNAc(b1-3)Gal(b1-4)GlcNAc(b1-3)Gal(b1-4)GlcNAc(b1-3)Gal(b1-4)GlcNAc(b1-3)Gal(b1-4)GlcNAc(b1-6)]Man(a1-6)[Gal(b1-4)GlcNAc(b1-3)Gal(b1-4)GlcNAc(b1-3)Gal(b1-4)GlcNAc(b1-3)Gal(b1-4)GlcNAc(b1-3)Gal(b1-4)GlcNAc(b1-2)Man(a1-3)]Man(b1-4)GlcNAc(b1-4)[Fuc(a1-6)]GlcNAc
# Method in brief: as §1
# [22] = molecular target: Gal(b1-4)GlcNAc(b1-6)Gal(b1-4)GlcNAc
# Method in brief: as §1
# [23] = molecular target: Gal(b1-4)GlcNAc(b1-6)GalNAc
# Method in brief: as §1
# [24] = molecular target: Gal3S4S(b1-4)GlcNAc
# Method in brief: as §1
# [25] = molecular target: Gal6S(b1-4)Glc
# Method in brief: as §1
# [26] = molecular target: Gal6S(b1-4)Glc6S
# Method in brief: as §1
# [27] = molecular target: Gal6S(b1-4)GlcNAc
# Method in brief: as §1
binder,measurement,setting,value
B1,glycan array binding signal (z-score),[1],-0.229
same,glycan array binding signal (z-score),[2],-0.234
same,glycan array binding signal (z-score),[3],-0.161
same,glycan array binding signal (z-score),[4],-0.008
same,glycan array binding signal (z-score),[5],-0.007
same,glycan array binding signal (z-score),[6],-0.078
same,glycan array binding signal (z-score),[7],-0.177
same,glycan array binding signal (z-score),[8],-0.134
same,glycan array binding signal (z-score),[9],-0.232
same,glycan array binding signal (z-score),[10],-0.223
same,glycan array binding signal (z-score),[11],-0.182
same,glycan array binding signal (z-score),[12],0.12
same,glycan array binding signal (z-score),[13],0.139
same,glycan array binding signal (z-score),[14],0.484
same,glycan array binding signal (z-score),[15],2.44
same,glycan array binding signal (z-score),[16],3.33
same,glycan array binding signal (z-score),[17],2.62
same,glycan array binding signal (z-score),[18],3.79
same,glycan array binding signal (z-score),[19],3.01
same,glycan array binding signal (z-score),[20],2.83
same,glycan array binding signal (z-score),[21],4.71
same,glycan array binding signal (z-score),[22],1.43
same,glycan array binding signal (z-score),[23],0.008
same,glycan array binding signal (z-score),[24],-0.241
same,glycan array binding signal (z-score),[25],6.7
same,glycan array binding signal (z-score),[26],11.8
same,glycan array binding signal (z-score),[27],5.69
